Data reported in PubChem BioAssay AID652104 (National Center for Advancing Translational Sciences (NCATS), 2013).
Among all 410,000 compounds or so, about 7,200 (1.8%) were called active. Inconclusive results (about 7%) are left out. Calls come from the whole dose curve; as a rule, active = well fitted activation curve with a large enough effect; inconclusive = small, poorly fitted or top-dose-only effect, or another doubt; inactive = no such curve, though single readings can be large or run the other way. For the sample, actives were picked, then their nearest neighbours and some compounds at random.

Experiment: qHTS of TDP-43 Inhibitors; note: nearly all actives have a fitted effect of over 50% in size; for growth rescue (activation): % of control where 0% means no effect
Details: TDP-43 expressing yeast growth rescue, BacTiter-Glo, 24 h; series mostly up to 46.1 µM; growth rescue (activation): at the top concentration
Description: The goal of this project is to identify new chemical probes capable of reversing the toxicity associated with TDP-43 which is associated with frontotemporal lobar degeneration and amyotrophic lateral sclerosis. These compounds will provide a complementary approach to deciphering the tangled mechanisms of toxicity and protection that we have uncovered through genome-wide genetic screens and are beginning to uncover in a large-scale proteomics analysis with mass spectroscopy.
To this end, a miniaturized assay was developed to be screened against the Molecular Libraries Small Molecule Repository (MLSMR) to discover TDP-43 inhibitors. Please note that in the set-up this yeast-based assay compounds that inhibit as TDP-43, have a read-out as activators.
NIH Chemical Genomics Center [NCGC]
NIH Molecular Libraries Probe Centers Network [MLPCN]
Assay Submitter (PI): Susan Lindquist, Whitehead Institute/MIT
Dispense 2.5 microL yeast galactose medium per 1536-well plate, pin compound, dispense 2.5 microL TDP-43 expressing yeast in galactose medium at OD600=0.02 (pregrown in raffinose medium to mid-log phase) per well, incubate for 24 hr at 30 deg C, and cell growth will be measured using 5 microL of Bactiter/Glo reagent to entire plate and read using Luminescence Protocol in ViewLux.
Potency is the fitted concentration of half-maximal effect.

Growth rescue (activation), inactive:
Cc1ccc(NC(=O)CSc2nnc3[nH]c(=O)cc(C)n23)cc1Cl 21.8%
Cn1nnnc1SCCCNCc1cccc(OCc2ccc(Cl)cc2)c1 5.55%
Cc1ccc(NC(=O)Cn2nnc3sc4c(c3c2=O)CCC(C)C4)cc1 (stereo not given) 0%
COc1ccc(-c2cc(C(=O)NCc3cc(OC)c(OC)c(OC)c3)[nH]n2)cc1 -13%
Cc1cccc(N2CCN(c3c(CN4CCCC4)c(=O)oc4ccccc34)CC2)c1C 9.53%
O=C(Nc1ccc2nc(SCC(=O)N3CCCc4ccccc43)sc2c1)c1ccc(F)cc1 12.4%
Cc1ccc(-c2ccc(CCC(=O)O)n2-c2ccc(C(N)=O)cc2)cc1 24.7%
COC[C@@H]1NS(=O)(=O)c2ccc(Br)cc2O[C@H]1c1ccccc1 7.89%
COc1cccc(NC(=O)CN(C)C(=O)c2cc(Cl)nc3ccccc23)c1 14.2%
O=C(Nc1cccc(F)c1)[C@@H]1CCCN1 4.62%
CCCc1cc(-c2n[nH]c(=S)n2CC)c2ccccc2n1 6.52%
CC(=O)c1c(C)n(S(=O)(=O)c2ccc(Cl)cc2)c2ccc(NS(=O)(=O)c3ccc(Cl)cc3)cc12 26.6%
Cc1coc(C)c1C(=O)CC1(O)C(=O)N(C)c2ccc(Cl)cc21 (stereo not given) -11.5%
COc1ccc(CCNc2nc3c(-c4cccc(F)c4)nnn3c3ccccc23)cc1OC 17.4%
Cc1ccc(CNC(=O)CCC(=O)N2CC(C)Sc3ccccc32)cc1 (stereo not given) 21.1%
COc1ccc(CN2CCc3nc(Nc4ccccc4)ncc3C2)c(OC)c1OC 9.73%
CCc1cc2c(cc3c(=O)n(CC(=O)NCc4cccc(Cl)c4)nc(CC)n32)s1 20.3%
FC(F)(F)c1cc(Nc2nc3ccccc3c3nncn23)ccc1Cl 0%
CC1CN(C(=O)N2CCC(C(=O)NCc3ccco3)CC2)c2cc(Cl)ccc2O1 (stereo not given) 0%
Cc1ccc(C(C)C)c(OCCSc2nc3ccccc3n2CC(=O)O)c1 19.9%
COc1ccccc1-c1noc(-c2ccc(NCc3ccccc3)c([N+](=O)[O-])c2)n1 12%
COC(C[C@H](O)CC(=O)[C@@H](C)OCc1ccccc1)OC 18%
COc1cc(Nc2nc(-c3ccc(OC)c(OC)c3)nc3ccccc23)cc(OC)c1 18.5%
CC(C)C1CC2=C(C(=O)OC(C)(C)O2)C(c2ccc(F)cc2)O1 (stereo not given) 19%
O=C(Nc1ccc2c(c1)OCCO2)C1CCCC1 1.92%
Cc1ccc(-c2nnc(SCc3ccccc3C)o2)cc1 14.3%
COc1ccc(CCNC(=O)C(=O)NCC(c2ccco2)S(=O)(=O)c2cccs2)cc1OC (stereo not given) 21.8%
C[C@H]1NS(=O)(=O)c2cc(Cl)ccc2O[C@@H]1c1ccccc1 0.684%
O=C(CC1Oc2ccccc2NC1=O)NCc1ccc(F)cc1 (stereo not given) -2.06%
C/C(Cc1ccccc1)=N\NC(=O)CNC(=O)c1ccc2c(c1)OCCO2 5.25%
CC1Cc2ccccc2N1C(=O)Cn1cnc2ccccc2c1=O (stereo not given) -3.07%
COc1cc2[nH]c(=O)n(Cc3ccc(C(=O)NCc4ccc(C)cc4)cc3)c(=O)c2cc1OC 13.5%
CCN(CC)c1ccc(NC(=O)CN2C(=O)c3cccnc3Oc3ccc(Cl)cc32)c(C)c1 9.93%
COc1cccc(Cn2c(CNS(=O)(=O)c3ccc(Cl)s3)nc3cccnc32)c1 18.7%
COc1ccc(CCNc2nc(-c3ccc(F)cc3)cc(C(F)(F)F)n2)cc1OC -15.4%
Cc1ccccc1C(=O)Nc1nnc(S(=O)(=O)N(C)c2ccc(Cl)cc2)s1 5.15%
COc1ccc(OC)c(-n2nnc3c(sc4nc(C)c(Br)c(C)c43)c2=O)c1 14.9%
CC(C)c1ccc(NC(=O)c2ccc3c(O)c(S(=O)(=O)c4ccccc4)c(=O)[nH]c3c2)cc1 19.2%
CCC(=O)N1CCc2cc(S(=O)(=O)NC(CC(C)C)C(=O)NCCc3cccc(C)c3)ccc21 (stereo not given) 12.7%
COc1cc(OC)c(NC(=O)c2cc(S(=O)(=O)N3CCCC3)cn2C)cc1Cl 19%
O=C(NCC(c1ccc(Cl)cc1)N1CCOCC1)c1ccccc1F (stereo not given) 1.5%
C=CCC(NCc1ccco1)c1ccc(OC)cc1 (stereo not given) -8.96%
Cc1cccc(-n2c(SCC(N)=O)nc3c(oc4ccccc43)c2=O)c1 26.1%
CCSc1ncc(Cl)c(C(=O)Nc2c(C(=O)c3ccccc3)oc3ccccc23)n1 2.95%
COc1cccc(CNC(=O)C(=O)NCC(c2cccs2)S(=O)(=O)c2ccccc2)c1 (stereo not given) -8.15%
CCC1CCCCN1C(=S)NC(=O)c1ccco1 (stereo not given) 11.5%
COc1ccccc1N1CCN(C(=O)CSc2ncnc3c2cnn3-c2ccc(C)c(C)c2)CC1 4.55%
CC(C)Sc1oc(-c2cccs2)nc1S(=O)(=O)c1ccc(Cl)cc1 3.2%
COC(=O)CN1C(C)=Nc2ccc(Br)cc2C1c1ccccc1 (stereo not given) -3.72%
Cc1nnc(C)n1-c1ccc(C(=O)Nc2cccc(Br)c2)cc1 3.68%
CCOC(=O)c1cc(NC(=O)c2ccc(F)cc2)c(=O)n2c1oc1ccccc12 19%
CCc1noc(C)c1C(=O)N1CCCSC1=Nc1ccccc1OC 13.6%

Potency, active:
COc1ccc(C(=O)NC2(C(F)(F)F)NC(=O)N(CCCc3ccccc3)C2=O)c(OC)c1OC (stereo not given) 20 µM
Cc1cc2nc(-c3ccco3)c(Cc3cccc(F)c3)n2c(C)c1Br 3.16 µM
CCOc1ccc(/C=N/OCC(=O)NCc2cccs2)cc1 11.2 µM
Cc1cccc(Nc2nc(-c3ccccc3)cs2)n1 14.1 µM
CC(C)(C)Cc1c(C2CCCCC2)nc2ccc(Br)cn12 28.2 µM
C=C1C(=O)OC2C1CCC(C)=CCCC1(C)OC21 (stereo not given) 14.1 µM
Clc1ccc(Nc2nc(-c3cccs3)cs2)nc1 8.91 µM
C=CCNc1nc(N)c([N+](=O)[O-])c(NC2CCCCC2)n1 7.08 µM
Nc1ccccc1Sc1cc(Cl)nnc1Cl 12.6 µM
Cc1cccc(-n2c(C)cc(/C=N/NC(N)=S)c2C)c1 35.5 µM
Cc1ccc(-c2ccc(/C=C(\C#N)C(N)=S)o2)c([N+](=O)[O-])c1 22.4 µM
O=C(CSc1ccc(-c2ccccn2)nn1)Nc1ccccc1 28.2 µM
CCc1cc2c(NC3CCCC3)ncnc2s1 12.6 µM
